Out of some 3,200 compounds screened, about 300 (9.4%) showed activity. Only a selection was taken, and actives are over-represented in it overall.
System: A673/TR/shEF
Assay: cell viability (LOESS-normalised, relative to median of negative controls) (log2 ratio); higher = more viable cells (less compound effect), active = hit call of the paper (over 3 MAD below the median)
Details: library screen: screen1, treatment time: 72 h
Method in brief: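 A673/TR/shEF Ewing sarcoma cells (1,500 per well, 384-well plates) were grown with or without doxycycline to induce EWS-FLI1 shRNA knockdown, starting 24 h before compounds. Library compounds at two or more concentrations, with DMSO controls, were added for three days. Cell viability was read by CellTiter-Glo luminescence on an Envision reader, then LOESS-corrected per plate, divided by the median of negative controls and log2-transformed. Hits were wells at least three median absolute deviations from the median of all screened wells.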

[1] = 0.25 µM, EWS-FLI1 expression: high (no doxycycline)
[2] = 0.25 µM, EWS-FLI1 expression: low (doxycycline-induced shRNA knockdown)
[3] = 2.5 µM, EWS-FLI1 expression: high (no doxycycline)
[4] = 2.5 µM, EWS-FLI1 expression: low (doxycycline-induced shRNA knockdown)

Row | SMILES | cell viability (log2) [1] | cell viability (log2) [2] | cell viability (log2) [3] | cell viability (log2) [4] | cell viability (log2) (0.025 µM, EWS-FLI1 expression: high (no doxycycline)) | cell viability (log2) (0.025 µM, EWS-FLI1 expression: low (doxycycline-induced shRNA knockdown)) | cell viability (log2) (25 µM, EWS-FLI1 expression: high (no doxycycline)) | cell viability (log2) (25 µM, EWS-FLI1 expression: low (doxycycline-induced shRNA knockdown))
1 | CC1(C)Oc2ccc3ccc(=O)oc3c2C[C@H]1O | 0.0366 (inactive) | -0.00203 (inactive) | 0.0909 (inactive) | 0.0204 (inactive) |  |  |  | 
2 | NC[C@@H]1O[C@H](O[C@H]2[C@@H](O)[C@H](O[C@@H]3[C@@H](O)[C@H](N)C[C@H](N)[C@H]3O[C@H]3O[C@H](CO)[C@@H](O)C[C@H]3N)O[C@@H]2CO)[C@H](N)[C@@H](O)[C@@H]1O[C@H]1O[C@H](CO)[C@@H](O)[C@H](O)[C@@H]1O | 0.156 (inactive) | 0.0397 (inactive) | 0.0315 (inactive) | 0.0591 (inactive) |  |  |  | 
3 | CC(C)=CCCC(C)(O)C1CC=C(C)CC1 (configuration not stated) | 0.0431 (inactive) | -0.0174 (inactive) | 0.0996 (inactive) | 0.0501 (inactive) |  |  |  | 
4 | Cc1nc(-c2ccc(NC(=O)c3ccccc3)cc2)cs1 | 0.118 (inactive) | 0.115 (inactive) | 0.0995 (inactive) | 0.089 (inactive) |  |  |  | 
5 | CC(=O)Nc1cccc(O)c1 | 0.142 (inactive) | 0.0568 (inactive) | 0.211 (inactive) | -0.0215 (inactive) |  |  |  | 
6 | Cc1cc(=O)c2c(O)c3c(cc2o1)OCC(C)CC3 (configuration not stated) | 0.0148 (inactive) | 0.14 (inactive) | 0.0878 (inactive) | 0.127 (inactive) |  |  |  | 
7 | CN=C(N)NCCCC(N)C(=O)O (configuration not stated) | 0.0723 (inactive) | 0.0246 (inactive) | -0.0207 (inactive) | -0.0108 (inactive) |  |  |  | 
8 | COC(=O)c1c(C)cc(OC(=O)c2c(C)cc(O)c(CO)c2O)c(C)c1O | 0.129 (inactive) | 0.0318 (inactive) | 0.139 (inactive) | 0.0883 (inactive) |  |  |  | 
9 | Nn1c(SCC(=O)c2ccc(Cl)cc2)nc2ccccc2c1=O | 0.102 (inactive) | 0.0418 (inactive) | 0.24 (inactive) | 0.000811 (inactive) |  |  |  | 
10 | Cc1ccc(NC(=O)c2cccc(N(C)C)c2)cc1NC(=O)c1ccc(O)cc1 | 0.277 | 0.139 (inactive) | -0.147 (active) | 0.168 (inactive) | 0.191 (inactive) | -0.0357 (inactive) | -0.322 (active) | 0.196 (inactive)
11 | C[C@]12CC[C@@H](O)C[C@H]1CC[C@@H]1[C@@H]2C(=O)C[C@@]2(C)[C@H]1CC[C@]2(O)C(=O)CO | 0.162 (inactive) | 0.116 (inactive) | 0.185 (inactive) | 0.0107 (inactive) |  |  |  | 
12 | CC1(C)C(=O)C=C[C@]2(C)C3CC[C@@]4(C)[C@H](c5ccoc5)OC(=O)[C@H]5O[C@]54[C@]3(C)C(=O)C[C@@H]12 (some centres not stated) | 0.0539 (inactive) | 0.0813 (inactive) | 0.0765 (inactive) | 0.119 (inactive) |  |  |  | 

Source: the supplement of paper PMC6089552
